Experimental data as given in PubChem BioAssay AID922 (National Center for Advancing Translational Sciences (NCATS), 2007).
Records with an inconclusive call do not appear. Active and inactive are the calls of the source. Calls follow the shape of the dose curve; as a rule, active = well fitted inhibition curve with a large enough effect in the signal ratio, with a control signal flat; inconclusive = small, poorly fitted or top-dose-only effect, or effect the other way; inactive = flat fitted curve, though single readings scatter; the % refers to the signal ratio.

assay: Confirmation Concentration-Response Assay for Identification of Small Molecule Antagonists of Stat Signaling Pathway; settings: SIE-bla cells, IL-6 stimulated, beta-lactamase ratio, 5 h
Excerpt: NIH Molecular Libraries Screening Centers Network [MLSCN] NIH Chemical Genomics Center [NCGC] MLSCN Grant: None NCGC Assay Overview: This assay is a retest of actives identified from the Stat signaling pathway assay (PubChem AID 446). The Stat assay is cell-based and measures Interleukin 6 (IL-6) mediated modulation of a beta-lactamase reporter gene controlled by a STAT inducible element (SIE-bla cells, Invitrogen). IL-6 is a cytokine that signals via the JAK/STAT pathway and is implicated in cancer and inflammation. SIE-bla cells are induced by IL-6 at 40 pM EC50 and inhibited by the pan JAK inhibitor, 2-(1,1-Dimethylethyl)-9-fluoro-3,6-dihydro-7H-benz[h]-imidaz[4,5-f]isoquinolin-7-one, at approximately 10 nM IC50. Plated cells were incubated overnight and on the following day, stimulated with 40 pM IL-6 for 5 hrs. The assay was stimulated with an EC50 of IL-6 to retest inhibitors of STAT signaling.
NCGC Assay Protocol Summary: Cells were trypsinized, washed in assay medium (AM, OPTI MEM with 0.5% fetal bovine serum, 0.1 mM nonessential amino acids, 1 mM sodium pyruvate, 10mM HEPES pH 7.3, 100U/ml penicillin, and 100 ug/ml streptomycin) and suspended at […] in AM. Approximately 2500 cells in 5 uL/well was dispensed into 1536-well plates and the cells were incubated overnight at 37 C. 23 nL of compound were delivered by a pin tool and 1 uL of IL-6 (40 pM final concentration in AM) was added. After plates were incubated at 37 C for 5 hrs, 1uL of detector mix (LiveBLAzerTM, Invitrogen) was added, the plates incubated at room temperature for 2.5 hrs, and fluorescence intensity at 460 and 530 nm emissions was measured at 405 nm excitation by an Envision (Perkin Elmer).

| SMILES | Potency |
| --- | --- |
| CC(C)[C@H](CO)Nc1nc(Nc2cccc(Cl)c2)c2ncn(C(C)C)c2n1 | 5.01 µM (active) |
| COc1ccc(C[C@@H]2C(=O)N[C@H](C)C(=O)N(C)[C@@H]3C(=O)N(C)[C@@H](Cc4ccc(O)c(c4)Oc4ccc(cc4)[C@H]3O)C(=O)N[C@@H](C)C(=O)N[C@H](C)C(=O)N2C)cc1 | 0.398 µM (active) |
| CC(C)C[C@H]1C(=O)N2CCC[C@H]2[C@]2(O)O[C@](NC(=O)[C@@H]3C=C4c5cccc6[nH]c(Br)c(c56)CC4N(C)C3)(C(C)C)C(=O)N12 (stereo partly specified) | 12.6 µM (active) |
| C[C@]1(C(=O)O)[C@@H]2CC[C@@H](O2)[C@@]1(C)C(=O)O | 10 µM (active) |
| CC[C@@H]1CN2CCc3cc(OC)c(OC)cc3[C@H]2C[C@@H]1C[C@@H]1NCCc2cc(OC)c(OC)cc21 | 0.398 µM (active) |
| CCn1cnc2c(Nc3cccc(Cl)c3)nc(N[C@@H]3CCCC[C@H]3N)nc21 | 3.98 µM (active) |
